PERK inh = block of dimerizer-induced PERK translation repression, primary screen, PERK inhibitor project, CHO PERK-DD cells, SEAP luminescence, HTS; AID 1416, 2008; Eukaryotic translation initiation factor 2-alpha kinase 3 (Homo sapiens), Q9NZJ5; inhibition, % at 5.6 µM; hit rate 0.17% among 220,000; CHO PERK-DD fusion, SEAP luminescence translation reporter;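 active means inhibition above the mean inhibition of all tested compounds plus 3 SD, set separately per screening campaign, cut at about 2.9% in these data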;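 further: PERK kinase domain activated by AP20187 dimerizer at 100 nM; 0% = DMSO with dimerizer and 100% = rapamycin at 8.4 µM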
NALP1 inh = NALP1 inflammasome inhibitors in reconstituted yeast, colorimetric, S. cerevisiae, triplicate retest | inhibition, % at 10 µM | hit rate 0.61% among 280,000 | AID 2071, 2009 | S. cerevisiae NALP1/ASC/caspase-1 growth, X-gal OD620, 72 h; in the data active means inhibition mostly above about 24%, no sharp cut-off; inactive means mostly below about 32%
NALP3 yeast inh = NALP3 inflammasome inhibitors in reconstituted yeast, primary screen, luminescence, uHTS. inhibition, % at 10 µM. Yeast reconstituted NLRP3/ASC/caspase-1, beta-gal luminescence, 24 h. hit rate 0.39% among 330,000;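 active means inhibition of 50% or more; inactive means inhibition below 50%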;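 further: plate controls were induced DMSO wells for no effect and uninduced yeast grown without galactose for full effect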
CR mimetic SO = reduction of superoxide in aged yeast, primary screen, HTS. AID 2690, 2010. hit rate 0.18% among 330,000. S. cerevisiae aged cells, superoxide DHE fluorescence; active compounds read low. superoxide response (% of plate mean), % at 10 µM;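 active means superoxide response under a set limit, about three screen SD below normal, cut at about 65% in these data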;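 further: yeast aged for seven days with compound at 30 °C before DHE staining; 100% = average MFI of all compound-treated wells on the plate with controls excluded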
V-ATPase pH = regulators of yeast V-ATPase proton pumping, primary screen, pHLuorin cytosolic pH fluorescence; S. cerevisiae; response, % at 10 µM; hit rate 0.37% among 350,000; in the data active means response mostly above about 7.3%, no sharp cut-off; inactive means mostly below about 5.4%; further: actives read high
Rce1 inhib = yeast Rce1p protease inhibitors, primary screen, biochemical, fluorescence, cell-free homogeneous. AID 2563, 2010. hit rate 0.27% among 290,000. CAAX prenyl protease 2 (Saccharomyces cerevisiae (strain ATCC 204508 / S288c)), Q03530. yeast membranes, quenched prenylated peptide cleavage fluorescence. calls only;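 active means fall in fluorescence gain of 50% or more versus controls, with final raw signal at or below 3038400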;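 further: plate controls were neutral control wells for no effect and wells lacking membranes for full effect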
Target sequence (Q03530 whole entry, looked up): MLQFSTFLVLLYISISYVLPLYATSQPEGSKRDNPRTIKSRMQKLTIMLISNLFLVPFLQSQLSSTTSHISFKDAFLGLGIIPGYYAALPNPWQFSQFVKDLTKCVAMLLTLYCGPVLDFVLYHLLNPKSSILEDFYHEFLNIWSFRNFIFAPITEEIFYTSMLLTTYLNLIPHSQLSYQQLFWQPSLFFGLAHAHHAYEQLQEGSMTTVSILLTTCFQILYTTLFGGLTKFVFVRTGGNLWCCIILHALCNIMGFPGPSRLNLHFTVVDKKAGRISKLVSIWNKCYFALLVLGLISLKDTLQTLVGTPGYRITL
* marks the source's active call; other numbers are inactive results; ! = not confirmed by another sample. An excerpt weighted towards active compounds, which were near 1.6% of everything screened.

For Cc1ccc(/C=N/Nc2ccnc3cc(Cl)ccc23)c(C)c1 the results were PERK inh 0, NALP1 inh 60*, NALP3 yeast inh 13, CR mimetic SO 101, V-ATPase pH -1 and Rce1 inhib inactive.
COc1ccc(-c2nnc3sc(COc4ccccc4)nn23)cc1 was read as PERK inh 0, NALP1 inh -5, NALP3 yeast inh 13, CR mimetic SO 106, V-ATPase pH -1 and Rce1 inhib inactive.
`O[C@H]1C[C@H](c2ccccc2)N(Cc2cccs2)C[C@@H]1n1cc(C2CC2)nn1` gave V-ATPase pH 1.
Screening O=S1(=O)N[C@@H](Cc2ccccc2)COc2ccc(Cl)cc21 returned V-ATPase pH -3.
Screening Cc1[nH]n(-c2ccccc2)c(=O)c1C(C[N+](=O)[O-])c1ccc(Br)cc1 (stereo unspecified) returned PERK inh -1, NALP1 inh 65*, NALP3 yeast inh 36, CR mimetic SO 91, V-ATPase pH 6 and Rce1 inhib inactive.
`COc1ccc(-c2oc3ccc(N4CCOCC4)cc3c2C#Cc2ccc(N)cc2)cc1` gave NALP3 yeast inh 7, CR mimetic SO 97, V-ATPase pH 4 and Rce1 inhib active.
Screening Cc1ccc2nc(N(CCN(C)C)C(=O)/C=C/c3cccs3)sc2c1 returned PERK inh -1, NALP1 inh 56*, NALP3 yeast inh 37, CR mimetic SO 90, V-ATPase pH 6 and Rce1 inhib inactive.
Screening Oc1cc2c(cc1C(c1ccc(Br)cc1)N1CCCC1)OCO2 (stereo unspecified) returned PERK inh 1, NALP1 inh 43*, NALP3 yeast inh 44 and V-ATPase pH 0.
CCc1nnc(NC(=O)c2ccc3c(=O)n4c(nc3c2)CCC4)s1 was read as V-ATPase pH 3.
`Cc1ccc2nc(N(CCN(C)C)C(=O)c3ccc4ccccc4c3)sc2c1` gave NALP1 inh 34, NALP3 yeast inh 27, CR mimetic SO 106, V-ATPase pH -1 and Rce1 inhib active.
Screening CCCCCCN1C[C@@H](n2cc(COC(=O)c3ccccc3)nn2)[C@H](O)C[C@@H]1c1ccc(Cl)cc1 returned V-ATPase pH 4.
For COc1ccccc1-c1cc(C(F)(F)F)n2ncc(S(=O)(=O)c3ccccc3)c2n1 the results were PERK inh 1, NALP1 inh -12, NALP3 yeast inh 10, CR mimetic SO 98, V-ATPase pH -5 and Rce1 inhib active.
CC(=O)Nc1ccc(NS(C)(=O)=O)cc1 was read as PERK inh 1, NALP1 inh -4, NALP3 yeast inh 1, CR mimetic SO 122, V-ATPase pH 5 and Rce1 inhib inactive.
Screening Cc1cc(OCCCCCn2ccnc2)cc(C)c1Cl returned PERK inh 0, NALP1 inh 26*, NALP3 yeast inh 26, CR mimetic SO 94, V-ATPase pH -1 and Rce1 inhib inactive.
CCOC(=O)C[C@H]1c2ccccc2S(=O)(=O)N1Cc1cc(OC)c(OC)c(OC)c1 was read as NALP3 yeast inh 9, CR mimetic SO 94, V-ATPase pH 5 and Rce1 inhib active.
Screening Cc1ccc2oc(=O)c3cnn(CC(=O)N(CCN(C)C)Cc4ccco4)c3c2c1 returned PERK inh 0, NALP1 inh 41*, NALP3 yeast inh 18, CR mimetic SO 86, V-ATPase pH -3 and Rce1 inhib inactive.
Screening Nc1ccn(CCCNC2CCN(Cc3ccccc3)CC2)c(=O)n1 returned V-ATPase pH 2.
CCCn1c(=O)c(C(=O)Nc2cccc(C)n2)c(O)c2ccccc21 was read as NALP1 inh 11, NALP3 yeast inh 24, CR mimetic SO 101, V-ATPase pH 1 and Rce1 inhib inactive.
For COc1ccc(N2CSC(=S)N(c3ccc(OC)cc3)C2)cc1 the results were V-ATPase pH -6.
`CCCCCCCCCCCCCCCCn1cc[n+](CC(C)=O)c1` gave PERK inh 1, NALP1 inh 78* and V-ATPase pH 1.
For CC(=O)Nc1ccc(Cl)cc1C1COC(=O)C1=N (stereo unspecified) the results were PERK inh 1, NALP1 inh 11, NALP3 yeast inh 11, CR mimetic SO 115, V-ATPase pH -1 and Rce1 inhib active.
Cc1onc(-c2c(F)cccc2Cl)c1C(=O)Nc1cc(S(=O)(=O)N2CCCCC2)ccc1O was read as V-ATPase pH -1.
COc1ccc(-c2cc3ccc(OCc4nn[nH]n4)cc3oc2=O)cc1OC was read as PERK inh 0, NALP1 inh 7, NALP3 yeast inh 1, CR mimetic SO 99, V-ATPase pH 3 and Rce1 inhib active.
For Cc1ccc(N=CNc2ccc(C)cc2C)c(C)c1 the results were PERK inh 1, NALP1 inh 41*, NALP3 yeast inh 10, CR mimetic SO 101, V-ATPase pH 3 and Rce1 inhib inactive.
O=C(Nc1ccccc1)N1CCc2ccccc2C1 was read as PERK inh -1, NALP1 inh 50*, NALP3 yeast inh 20, CR mimetic SO 104, V-ATPase pH -3 and Rce1 inhib inactive.
Screening O=C(NNc1ccccc1F)c1ccccc1 returned PERK inh 5.0*, NALP1 inh 5, NALP3 yeast inh 5, CR mimetic SO 94, V-ATPase pH 4 and Rce1 inhib inactive.
Cc1c(CCO)c(=O)n2c([nH]c3ccccc32)c1C#N was read as NALP1 inh 4, NALP3 yeast inh 6, CR mimetic SO 93, V-ATPase pH 0 and Rce1 inhib inactive.
Screening C[C@@H]1CN([C@@H](C)CO)C(=O)CCCn2cc(nn2)CO[C@H]1CN(C)S(=O)(=O)c1ccc2ccccc2c1 returned V-ATPase pH 0.
For CCc1noc(C)c1C(=O)Nc1nc2ccc(S(C)(=O)=O)cc2s1 the results were NALP3 yeast inh 18, CR mimetic SO 91, V-ATPase pH 10 and Rce1 inhib inactive.
`N#Cc1ccc2sn(-c3ccccc3)c(=O)c2c1` gave V-ATPase pH 0.
Screening O=C(NCCCN1CCCC1=O)C(=O)NCC1OCCN1S(=O)(=O)c1cc(F)ccc1F (stereo unspecified) returned V-ATPase pH 1.
O=C(CN1CCN(Cc2ccc(Cl)cc2)C1=O)NCCCN1CCN(c2ccc(F)cc2)CC1 was read as PERK inh -1, NALP1 inh 8, NALP3 yeast inh 9, CR mimetic SO 89, V-ATPase pH 17* and Rce1 inhib inactive.

Assay outcomes deposited in PubChem by several laboratories.
